The values that follow come from the supplement of paper PMC10338343.

± gives the standard deviation.

This experiment concerns MILI (PIWIL2) piRISC loaded with piRNA #1 (26 nt). Briefly: pre-steady-state target cleavage rate (min^-1); guide: piRNA #1 5'p-UGAGGUAGUAGGUUGUAUAGUAUCCA; MIWI and MILI are mouse PIWI proteins and EfPiwi is from a freshwater sponge; tags in brackets are library labels; higher = faster piRNA-guided slicing of the target. The following applies: auxiliary factor: 500 nM mouse GTSF1. An outline of the steps:
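Three pooled Cleave-'n-Seq trials supplied the data, with k3 capped at 0.0001 min^-1. In each, […] transcribed, DNA-blocked target RNA library and 1 nM active affinity-purified piRISC with one synthetic guide reacted in HEPES–potassium acetate buffer at 33 °C for 0–8 or 0–960 min, with or without 500 nM GTSF1 partner protein. Uncleaved targets were sequenced and normalised to depth and to weakly complementary targets. A burst-and-steady-state fit provided the pre-steady-state cleavage rate.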
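Also: 1 nM active piRISC with 0.1 nM target library at 33 °C single turnover.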

Turning to GGAGACCUAUGAUAACAAGCUACUACCUCA, the “pre-steady-state target cleavage rate” value was 0.0133 ± 0.0028.

For GGAGACCUAACUUUACAACCUACUACGUCA, the “pre-steady-state target cleavage rate” value is 0.0224 ± 0.01.

In the case of GGAGACCAUACUAUACAACCUUCAACCUCA, the “pre-steady-state target cleavage rate” value stood at 0.0066 ± 0.0029.

With GGAGACCUUUCUUUACAACCUACUACCUCA, the “pre-steady-state target cleavage rate” value amounted to 0.07 ± 0.012.

As for GGAGACCUUAGUAUACAACCUACAACCUCA, the “pre-steady-state target cleavage rate” value stood at 0.0865 ± 0.013.

As for GGAGACCAUACUAUACAUCGUACUACCUCA, the “pre-steady-state target cleavage rate” value is 0.0535 ± 0.0071.

Consider GGAGAGGUUACUAUUCAACCUACUACCUCA, for which the “pre-steady-state target cleavage rate” value stood at 0.164 ± 0.0098.

In the case of GGAGACCUUACUUUACUACCUACUACCUCA, the “pre-steady-state target cleavage rate” value was found to be 0.0948 ± 0.01.

In the case of GGAGACCUAUCUAUUGAACCUACUACCUCA, the “pre-steady-state target cleavage rate” value amounted to 0.0631 ± 0.011.

Turning to GGAGACCUAUGAUUACAUCCUUCUACCUCA, the “pre-steady-state target cleavage rate” value is 0.00314 ± 0.0026.

GGAGACCUAUGUAUACAACCUACUACCUGA: the “pre-steady-state target cleavage rate” value stood at 0.0463 ± 0.008.

Turning to GGAGACCUAUCAAUACAACGUACUACCUCA, the “pre-steady-state target cleavage rate” value was 0.00874 ± 0.0028.

For GGAGACCUAUCUUUACUACCUACUACCUCA, the “pre-steady-state target cleavage rate” value was determined as 0.0305 ± 0.008.

As for GGAGUGGAUACUAUACAACCUACAUCCUCA, the “pre-steady-state target cleavage rate” value was found to be 0.00356 ± 0.0016.

For GGAGACCUAUGUAUACAACCGUACUACCUCA, the “pre-steady-state target cleavage rate” value came out at 0.00758 ± 0.0041.

For GGAGACCUAUCUAUACAACGUACUACCUCA, the “pre-steady-state target cleavage rate” value turned out to be 0.0127 ± 0.0028.

Turning to GGAGACCUAACUAUGACAACCUACUACCUCA, the “pre-steady-state target cleavage rate” value was 0.0415 ± 0.0097.

Turning to GGAGACCAUACUAUUGUACCUACUACCUCA, the “pre-steady-state target cleavage rate” value was found to be 0.0647 ± 0.009.

GGAGACCUAUCUAUAAAACCUACUACCUCA: the “pre-steady-state target cleavage rate” value came to 0.0877 ± 0.013.

For the sequence GGAGACCUUACUAUACUAGCUACUACCUCA, the “pre-steady-state target cleavage rate” value was found to be 0.171 ± 0.012.

Regarding GGAGACCUAUGAUAUGUUCCUAGUACCUGA, the “pre-steady-state target cleavage rate” value is less than 0.0001.

As to GGAGACCUAUGAUAUGUUGGUACUACGAGA, the “pre-steady-state target cleavage rate” value is less than 0.0001.

On to GGAGACCUAACUAUACAUCCUUCUACCUCA, for which the “pre-steady-state target cleavage rate” value amounted to 0.0117 ± 0.0069.

Regarding GGAGACCUAUGUAAACAACCUACUUCCUCA, the “pre-steady-state target cleavage rate” value amounted to 0.00599 ± 0.002.

As for GGAGACCAUACUAAAGAACCUACUACCUCA, the “pre-steady-state target cleavage rate” value turned out to be 0.11 ± 0.012.

On to GGAGACCUAUGAAUACUUCCUACUACCUCA, for which the “pre-steady-state target cleavage rate” value turned out to be 0.00297 ± 0.0022.

For the sequence GGAGACCAUACUUUAGAACCUACUACCUCA, the “pre-steady-state target cleavage rate” value turned out to be 0.134 ± 0.013.

GGAGACCUAUGUAUACAACCUAUUACCUCA: the “pre-steady-state target cleavage rate” value turned out to be 0.0697 ± 0.0079.

With GGAGACCUGACUAUACAACCUACUACCUCA, the “pre-steady-state target cleavage rate” value stood at 0.125 ± 0.028.

Regarding GGAGUGGAUUCUAUACAACCUACUACCACA, the “pre-steady-state target cleavage rate” value is 0.121 ± 0.011.

On to GGAGACCUUACUAUACUACCUACUACGUCA, for which the “pre-steady-state target cleavage rate” value amounted to 0.0704 ± 0.01.

As for GGAGACCUAACUAUACAACCUACUACACUCA, the “pre-steady-state target cleavage rate” value worked out at 0.168 ± 0.028.

As to GGAGUGGACUACUAUACAACCUACUACCUCA, the “pre-steady-state target cleavage rate” value was found to be 0.156 ± 0.01.

For GGAGACGAUUCUAUACAACCUACUACGUCA, the “pre-steady-state target cleavage rate” value was 0.0993 ± 0.0097.

Take GGAGACCUAUGAAUACAACUUACUACCUCA: the “pre-steady-state target cleavage rate” value is 0.00939 ± 0.003.

In the case of GGAGAGGAACUAUACAACCUACUACCUCA, the “pre-steady-state target cleavage rate” value is 0.167 ± 0.013.

Turning to GGAGAGGAUACUAUACUACCUACUACCACA, the “pre-steady-state target cleavage rate” value came to 0.171 ± 0.016.

As for GGAGACCUUUCUAUACAACCUACAACCUCA, the “pre-steady-state target cleavage rate” value is 0.0806 ± 0.01.

Take GGAGACCUAUGUAUACAACUUACUACCUCA: the “pre-steady-state target cleavage rate” value came to 0.0134 ± 0.0024.

Turning to GGAGACCUAUCUAUACAACGUACUUCCUCA, the “pre-steady-state target cleavage rate” value stood at 0.0209 ± 0.0035.

As to GGAGACCUAUGAAUACAACCUAGUACCUGA, the “pre-steady-state target cleavage rate” value was less than 0.0001.

Take GGAGACCUAUGAUAACAACCUACACCUCA: the “pre-steady-state target cleavage rate” value is less than 0.0001.

As for GGAGACCAUACUAUACAACCUAGCUACCUCA, the “pre-steady-state target cleavage rate” value worked out at 0.0804 ± 0.012.

Take GGAGACCAUACUAUACAAGCUACAACCUCA: the “pre-steady-state target cleavage rate” value is 0.212 ± 0.022.

As for GGAGACCUAUGUAAUCAACCUACUACCUCA, the “pre-steady-state target cleavage rate” value amounted to 0.00445 ± 0.003.

Consider GGAGACCUAUGUAUACAAACUACUACCUCA, for which the “pre-steady-state target cleavage rate” value was found to be 0.111 ± 0.012.

As to GGAGACCAUUCUAUACAAGCUACUACCUCA, the “pre-steady-state target cleavage rate” value is 0.254 ± 0.018.

In the case of GGAGACCUAUGUAUACAACCUACUACCACA, the “pre-steady-state target cleavage rate” value worked out at 0.0991 ± 0.01.

Turning to GGAGACCUAUCUAUACAACGAACUACCUCA, the “pre-steady-state target cleavage rate” value worked out at 0.00423 ± 0.0023.

In the case of GGAGACCAUACUAAUCAACCUACUACCUCA, the “pre-steady-state target cleavage rate” value stood at 0.17 ± 0.019.

For GGAGACCUAUGAUAUGUACCAACUAGCUCA, the “pre-steady-state target cleavage rate” value is less than 0.0001.

For GGAGACCAUACUAUACAACCUACAACCACA, the “pre-steady-state target cleavage rate” value amounted to 0.0647 ± 0.017.

For GGAGACCUAUGAUAUGUACCUACUGACCUCA, the “pre-steady-state target cleavage rate” value was less than 0.0001.

On to GGAGACCUUUACUAUACAACCUACUACCUCA, for which the “pre-steady-state target cleavage rate” value was 0.154 ± 0.012.

On to GGAGAGGAUUCUAUUCAACCUACUACCUCA, for which the “pre-steady-state target cleavage rate” value was 0.174 ± 0.013.

Turning to GGAGACCUAACUAUAGAAGCUACUACCUCA, the “pre-steady-state target cleavage rate” value was determined as 0.156 ± 0.029.

On to “GGAGACCUAUGAUAUGUUGGUACUACCAGA [g4:g10:cont:t1A]”, for which the “pre-steady-state target cleavage rate” value is less than 0.0001.

On to GGAGACCUAUGUAUACAGCCUACUACCUCA, for which the “pre-steady-state target cleavage rate” value is 0.0196 ± 0.0053.

In the case of GGAGACCUAUGAUUACAACCUACUGCCUCA, the “pre-steady-state target cleavage rate” value was found to be 0.00572 ± 0.0028.

For the sequence GGAGACCUUACUAUACAACCUAUCUACCUCA, the “pre-steady-state target cleavage rate” value worked out at 0.0976 ± 0.011.

For GGAGACCUAACUUUAGAACCUACUACCUCA, the “pre-steady-state target cleavage rate” value came to 0.129 ± 0.023.

Regarding GGAGACCUAUGUAUACAUCCUACAACCUCA, the “pre-steady-state target cleavage rate” value was found to be 0.114 ± 0.014.

In the case of GGAGACCAUACUAUAGAUCCUACUACCUCA, the “pre-steady-state target cleavage rate” value was 0.229 ± 0.026.

In the case of GGAGACCUUACUAUACAACCUACUACUCUCA, the “pre-steady-state target cleavage rate” value amounted to 0.242 ± 0.025.

Take GGAGACCUAUGAUUACAAUCUACUACCUCA: the “pre-steady-state target cleavage rate” value was found to be 0.00319 ± 0.0026.

As to GGAGACCUAUCUAUUCAACCUACUACCUCA, the “pre-steady-state target cleavage rate” value worked out at 0.108 ± 0.015.

In the case of GGAGACCUAUCUAUACAACCUACAUCCUCA, the “pre-steady-state target cleavage rate” value amounted to 0.0186 ± 0.0046.

Take GGAGACCUAUGAAUACAACCUACUACGCUCA: the “pre-steady-state target cleavage rate” value was 0.0107 ± 0.0039.

Consider GGAGACCAUACUAAACAACCUACAACCUCA, for which the “pre-steady-state target cleavage rate” value is 0.117 ± 0.016.

Regarding GGAGACCUAUCUAUUCAACCUACUAGCUCA, the “pre-steady-state target cleavage rate” value is 0.0826 ± 0.014.

For the sequence GGAGACCUAUCAAUACAACCUUCUACCUCA, the “pre-steady-state target cleavage rate” value came out at 0.00474 ± 0.0027.

Regarding GGAGACCUAUCUAUACAACCUACUACCUGCA, the “pre-steady-state target cleavage rate” value was determined as 0.103 ± 0.014.

Turning to GGAGACCUAUGAUAUGUUCCUUCUACCUGA, the “pre-steady-state target cleavage rate” value was less than 0.0001.

In the case of GGAGACCUAUGUAUACAACCUACUUCCACA, the “pre-steady-state target cleavage rate” value was determined as 0.0135 ± 0.0034.

With GGAGACCUAACAAUACAACCUACAACCUCA, the “pre-steady-state target cleavage rate” value was 0.0691 ± 0.019.

For the sequence GGAGACCUAACUAUACUACGUACUACCUCA, the “pre-steady-state target cleavage rate” value stood at 0.0154 ± 0.0042.
